The text below walks through data of PubChem BioAssay (NCI).

SMILES strings stand for the structures. Compounds without any hit were thinned out: in the full panel of roughly 83,000, 20% have a hit.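 Method: cells in 96-well plates; compound added at one concentration; 48 h incubation; percent growth measured; values under 10 scored active.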 Unmarked numbers belong to inactive results. Activity calls are given as the source filed them.

Holding throughout (experiment): NCI-60 one-dose screen, 48 h (100 = growth as untreated, 0 = no growth, -100 = all killed)
One test relates to SK-MEL-2 melanoma. To be noted: 10 µM unless noted.
For another test, the system named is SN12C renal. Particulars: 10 µM unless noted.
In the next test the test system is UO-31 renal. To be noted: 10 µM unless noted.
The test system of the next test is TK-10 renal. Particulars: 10 µM unless noted.
The subject of the next test is ACHN renal. Particulars: 10 µM unless noted.
A further test deals with CAKI-1 renal. Particulars: 10 µM unless noted.
For a further test, the system named is A498 renal. To be noted: 10 µM.
Another test has as its system HL-60(TB) leukemia. Particulars: 10 µM unless noted.
The test system of a further test is CCRF-CEM leukemia. Particulars: 10 µM unless noted.
The test system of a further test is MOLT-4 leukemia. To be noted: 10 µM unless noted.
The next test has as its system SR leukemia. Particulars: 10 µM unless noted.
Another test concerns RPMI-8226 leukemia. Particulars: 10 µM unless noted.
A further test relates to OVCAR-8 ovarian. To be noted: 10 µM unless noted.
A further test relates to OVCAR-5 ovarian. Particulars: 10 µM unless noted.
In a further test the test system is OVCAR-4 ovarian. Particulars: 10 µM unless noted.
The next test deals with SK-OV-3 ovarian. To be noted: 10 µM unless noted.
The subject of another test is IGROV1 ovarian. Particulars: 10 µM unless noted.
The test system of the next test is OVCAR-3 ovarian. To be noted: 10 µM unless noted.
Another test relates to HS 578T breast. To be noted: 10 µM unless noted.

On to `Cc1ccc(S(=O)(=O)F)cc1C(=O)O`, for which the growth is 105% with SK-MEL-2 melanoma; 99.1% in the test on SN12C renal; 91.9% in the test on UO-31 renal; 107% in the test on TK-10 renal; 101% in the test on ACHN renal; 93.9% in the test on CAKI-1 renal. Also, the growth in the test with A498 renal is 132%; in the test on HL-60(TB) leukemia, 104%; in the test on CCRF-CEM leukemia, 97.2%; in the test with MOLT-4 leukemia it was 99.6%; in the test with SR leukemia, 103%; with RPMI-8226 leukemia, 100%. Also, the growth in the test on OVCAR-8 ovarian was 116%; with OVCAR-5 ovarian, 102%; in the test with OVCAR-4 ovarian it was 110%; with SK-OV-3 ovarian it was 88.3%; in the test with IGROV1 ovarian, 102%; with OVCAR-3 ovarian, 109%. Also, the growth with HS 578T breast was 112%.

Turning to `COc1cc2c(=O)n(C3CCCCCCC3)c3c4cc[nH]c4ncc3c2cc1OC`, the growth in the test with SK-MEL-2 melanoma is 78.7%; in the test on SN12C renal, 49.8%; with UO-31 renal, 22.5%; in the test on TK-10 renal, 30.8%; with ACHN renal, 40.9%; in the test on CAKI-1 renal it was 54.6%. The growth in the test on A498 renal was 4.93% (active); in the test on HL-60(TB) leukemia, 57.6%; in the test with CCRF-CEM leukemia, 44.9%; in the test on MOLT-4 leukemia it was 40.6%; with SR leukemia, 17.4%; in the test with RPMI-8226 leukemia it was 50.1%. Further, the growth was 43.7% with OVCAR-8 ovarian; 79.3% with OVCAR-5 ovarian; -9.58% (active) with OVCAR-4 ovarian; 36.5% with SK-OV-3 ovarian; 36.8% in the test on OVCAR-3 ovarian; 2.28% (active) with HS 578T breast.

Regarding `CC[C@H](C)[C@H](NC(=O)[C@H]1CCCCN1C)C(=O)N(C)[C@H](CC(=O)c1nc(C(=O)N[C@@H](Cc2ccccc2)C[C@H](C)C(=O)O)cs1)C(C)C`, the growth in the test on SK-MEL-2 melanoma is 37.8%; in the test on SN12C renal it was 83.8%; with UO-31 renal, 88.6%; with TK-10 renal it was 97.2%; in the test on ACHN renal, 109%; with A498 renal, 73.4%. Further, the growth is -7.69% (active) with HL-60(TB) leukemia; 21.2% with CCRF-CEM leukemia; 64.4% in the test on MOLT-4 leukemia; 27.8% in the test on SR leukemia; 43.2% with RPMI-8226 leukemia; 96.9% with OVCAR-8 ovarian. Further, the growth is 107% in the test on OVCAR-5 ovarian; 106% with OVCAR-4 ovarian; 91.5% in the test with SK-OV-3 ovarian; 76.5% in the test with IGROV1 ovarian; 55.8% with OVCAR-3 ovarian; 72.2% with HS 578T breast.

For the compound `Cc1ccc(C(=O)NCCCOc2ccc(N)cc2Cl)cc1S(=O)(=O)F`, the growth in the test with SK-MEL-2 melanoma is 78.7%; in the test with SN12C renal it was 105%; in the test with UO-31 renal it was 70.7%; in the test with TK-10 renal, 97.1%; in the test with ACHN renal it was 105%; with CAKI-1 renal, 92.5%. Also, the growth with A498 renal was 82.4%; in the test on CCRF-CEM leukemia, 88.7%; in the test on MOLT-4 leukemia it was 79.7%; in the test with SR leukemia, 87.9%; in the test with RPMI-8226 leukemia, 85.6%; in the test on OVCAR-8 ovarian, 101%. The growth in the test on OVCAR-5 ovarian was 102%; with OVCAR-4 ovarian it was 97.5%; in the test with SK-OV-3 ovarian it was 82.1%; in the test with IGROV1 ovarian, 95.5%; in the test with OVCAR-3 ovarian, 98.8%; in the test on HS 578T breast it was 98%.

In the case of `CCN(CC)CCOC(=O)C(OC(C)C)(c1ccccc1)c1ccccc1`, the growth with SK-MEL-2 melanoma was 88.2%; in the test with SN12C renal it was 106%; in the test on UO-31 renal, 79.1%; with TK-10 renal, 89%; in the test with ACHN renal, 104%; in the test with CAKI-1 renal, 87.2%. Also, the growth is 72.6% in the test with A498 renal; 99.6% in the test with HL-60(TB) leukemia; 102% in the test with CCRF-CEM leukemia; 93.1% in the test with MOLT-4 leukemia; 102% in the test on RPMI-8226 leukemia; 106% with OVCAR-8 ovarian. Also, the growth in the test with OVCAR-5 ovarian is 92.9%; in the test with OVCAR-4 ovarian, 103%; in the test with SK-OV-3 ovarian it was 94.4%; in the test with IGROV1 ovarian, 87.2%; with OVCAR-3 ovarian, 97.3%; in the test with HS 578T breast, 93.4%.

Consider `COc1cc([N+](=O)[O-])c2nc(C)ccc2c1[N+](=O)[O-]`, for which the growth in the test on SK-MEL-2 melanoma is 102%; in the test on SN12C renal it was 89%; with UO-31 renal, 74.9%; in the test on TK-10 renal, 122%; in the test with ACHN renal, 89.5%; in the test on CAKI-1 renal, 104%. The growth in the test with A498 renal is 121%; with CCRF-CEM leukemia it was 91.3%; in the test with MOLT-4 leukemia, 98.2%; in the test on SR leukemia, 82.2%; with RPMI-8226 leukemia, 80.7%; in the test on OVCAR-8 ovarian, 89.1%. In addition, the growth in the test with OVCAR-5 ovarian is 131%; with OVCAR-4 ovarian, 103%; in the test with SK-OV-3 ovarian it was 119%; with IGROV1 ovarian, 109%; in the test with OVCAR-3 ovarian it was 44.2%; in the test with HS 578T breast, 106%.

With `Nc1c(F)cc(-c2nc3cc(F)ccc3[se]2)cc1F`, the growth in the test with SK-MEL-2 melanoma is 107%; with SN12C renal, 85.9%; in the test on UO-31 renal it was 60.2%; with TK-10 renal, 27.7%; with ACHN renal, 68.7%; in the test with A498 renal, 38.9%. Besides, the growth with HL-60(TB) leukemia is 83.5%; in the test on CCRF-CEM leukemia, 88.7%; in the test with MOLT-4 leukemia, 78.7%; in the test on SR leukemia it was 20.6%; in the test with RPMI-8226 leukemia, 48.8%; in the test with OVCAR-8 ovarian, 95.5%. Further, the growth was 31.1% in the test with OVCAR-5 ovarian; 48.9% with OVCAR-4 ovarian; 61.4% in the test on SK-OV-3 ovarian; 19.5% in the test on IGROV1 ovarian; 71.3% in the test with OVCAR-3 ovarian; 94.7% in the test on HS 578T breast.

As for `O=C1C2CCC1C(N1CCCC1)CC2` (stereo not given), the growth in the test with SK-MEL-2 melanoma is 103%; in the test with SN12C renal, 100%; in the test with UO-31 renal, 87.5%; in the test on TK-10 renal, 97.8%; in the test on ACHN renal it was 102%; in the test with CAKI-1 renal, 97.7%. Besides, the growth with A498 renal is 92.2%; in the test with CCRF-CEM leukemia it was 94.3%; in the test with MOLT-4 leukemia, 98%; with SR leukemia, 100%; in the test on RPMI-8226 leukemia, 98.7%; in the test on OVCAR-8 ovarian it was 96.3%. The growth was 101% in the test with OVCAR-5 ovarian; 106% in the test with OVCAR-4 ovarian; 106% in the test with SK-OV-3 ovarian; 96% in the test on IGROV1 ovarian; 106% with OVCAR-3 ovarian; 102% in the test with HS 578T breast.
